Measurements taken from PubChem BioAssay (NCATS).
Records with an inconclusive call do not appear. A number with no mark means an inactive call. Activity calls are given as the source filed them. The call rests on the fitted dose curve; in most records, active means well fitted inhibition curve with a large enough effect; inconclusive means small, poorly fitted or top-dose-only effect; inactive means flat fitted curve, though single readings scatter.

Each compound was assayed against Aldehyde dehydrogenase, mitochondrial (Homo sapiens) (UniProt P05091) (assay: qHTS for Inhibitors of the Aldehyde Dehydrogenase Family (ALDH2) Primary screen (AID 2061308;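 further: plate controls were vehicle for no effect and reference inhibitor for full effect; nearly all actives have a fitted effect of over 55% in size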)). Settings: ALDH2 enzyme inhibition qHTS, 1536-well; series mostly up to 56 µM; activity change, negative = inhibition: at the top concentration.

| SMILES | activity change, negative = inhibition [%] | Potency |
| --- | --- | --- |
| Cc1cccc(-n2cnc3cc(C(=O)NC4CCCC4)ccc32)c1 | 5.44 |  |
| O=C(OCC#CCSc1nnc(-c2cccc3ccccc23)o1)c1cccc(C(F)(F)F)c1 | -10.2 |  |
| Cc1ccc(C(=O)Oc2ccc(-c3nc4ccccc4[nH]3)cc2)cc1Br | 1.65 |  |
| C[C@H](Oc1cc(-n2cnc3ccc(CN4CCN(C)CC4)cc32)sc1C(N)=O)c1ccccc1C(F)(F)F | 1.77 |  |
| O=C(Cc1ccc(Cl)c(Cl)c1)Nc1ccc([S+](=O)([O-])Nc2ccc3[nH]ccc3c2)cc1 | -4.02 |  |
| CS(=O)(=O)Nc1ccc(-c2nc(NCc3ccc(-c4ccnc(C(F)(F)F)c4)cc3)c3ccccc3n2)cc1 | -7.73 |  |
| CC(=O)c1ccc(O[C@@H]2O[C@H](CO)[C@@H](O)[C@H](O)[C@H]2O)cc1 | -8 |  |
| O=C(Nc1ccc(S(=O)(=O)Nc2nccs2)cc1)[C@@H]1CC[C@H](C(=O)c2ccccc2)C1 | 12.7 |  |
| O=C(Cn1nc(-c2ccc3c(c2)OCO3)ccc1=O)NCCc1ccccc1 | 5.97 |  |
| O=C(/C=C/c1ccc(Cl)cc1)Nc1cccc([S+](=O)([O-])Nc2ccccc2F)c1 |  | inactive |
| CC(=O)Nc1sc2c(c1-c1cccc3c1sc1ccccc13)CCNC2 | -11.7 |  |
| COc1cc(F)c(S(=O)(=O)N2CCCN(S(=O)(=O)c3ccc(N)cc3)CC2)c(F)c1 | 10 |  |
| CCCn1c(-c2ccc(F)cc2)nc2c(NCCN3CCCCC3)nc(C)nc21 | 6.57 |  |
| Cc1ccc(-c2ccc(=O)n(CC(=O)N(C)CCN(C)C)n2)cc1 | -9.84 |  |
| O=C1CCCC2=C1C(c1cccc(F)c1)N=C(Nc1nc3ccccc3o1)N2 (stereo not given) | 4.01 |  |
| O=C(OCC#CCSc1nnc(-c2cccc3ccccc23)o1)c1sccc1Cl | 1.71 |  |
| Cc1nc(NC2CCCCC2)c2nc(-c3ccccc3)n(CC3CCN(C)CC3)c2n1 | 5.6 |  |
| O=C(Nc1ccc(Cl)c(Cl)c1)Nc1nnc(-c2cccnc2)s1 | 7.52 |  |
| O=C(O)c1cccc(-c2cccc(-c3nn4c(=O)cc(N5CCNCC5)nc4s3)c2)c1 | -36.2 |  |
| CCOc1ccc(CCN(C)C(=O)c2cc3sccc3n2Cc2ccccc2)cc1OCC | -12.8 |  |

| SMILES | activity change, negative = inhibition [%] | Potency |
| --- | --- | --- |
| O=C(NC1CCCc2c1cnn2-c1ccc(F)cc1F)C1CCCCN1 (stereo not given) | -5.05 |  |
| CN(CCc1ccco1)c1ncnc2ccc(-c3ccc4c(c3)OCO4)cc12 | -7.61 |  |
| NC(=O)C1CCN(c2nc(-c3ccccc3Cl)cs2)CC1 | -3.44 |  |
| Cc1ccc(-c2ccc(=O)n(CC(=O)N(C)[C@H](C)c3ccccc3)n2)cc1 | 4.52 |  |
| Cc1ccc(NS(=O)(=O)c2ccc3c(c2)N(C)CCO3)cc1C | 0.745 |  |
| Cc1ccc(NC(=O)CN2C(=O)N/C(=C\c3cccn3-c3cccc(C(=O)O)c3)C2=O)cc1 | -6.24 |  |
| Cc1ccc(CC(=O)Nc2nc(-c3ccc4c(c3)CCN4C(=O)c3ccccc3C)c(C)s2)cc1C | -11.7 |  |
| CCC1CCCN(C(=O)CC(c2ccc3c(c2)OCO3)c2c(O)cc(OC)cc2OC)C1 (stereo not given) | 5.13 |  |
| O=S(=O)(Nc1nccs1)c1ccc(Nc2nc(-c3ccccc3)cs2)cc1 | 8.14 |  |
| O=C(O)CNC(=O)CNC(=O)CNC(=O)CSC(=O)c1ccccc1 | -8.9 |  |
| CC(=O)NC(c1cc(Cl)c2cccnc2c1O)C(C)C (stereo not given) | -15.9 |  |
| Cc1cc(NS(=O)(=O)c2cc3c(cc2F)NC(=O)CC3)ccc1Cl |  | inactive |
| COc1ccc(C2c3c(nc(CCCc4ccccc4)[nH]c3=O)Oc3ccc4ccccc4c32)cc1OC (stereo not given) | -3.9 |  |
| Cc1cc2c(s1)c1cnn(Cc3c(F)ccc(Cl)c3F)c(=O)c1n2C | 0.429 |  |
| Cc1cc(C)nc(NC(=S)N2CCN(c3cc(Br)cc(C(F)(F)F)c3)CC2)c1 | -1.66 |  |
| CN1CCC(N(Cc2cccs2)c2ccccc2)CC1 | 1.11 |  |
| Cc1cc2c(s1)c1cnn(Cc3ccccc3Br)c(=O)c1n2C | -5.61 |  |
| Cc1nc(-c2ccccc2C(C)C)nc(NCc2ccc(-c3cccnc3)cc2)c1C | 57.9 |  |
| CN(Cc1ccco1)c1ncnc2ccc(-c3ccc4c(c3)OCCO4)cc12 | 6.9 |  |
| CC(=O)Nc1sc2c(c1-c1cccs1)CCNC2 | -20.1 |  |
